From PubChem BioAssay (Tox21) come the findings set out here.

Records with an inconclusive call do not appear. Entries that show only a call come without a potency. Active and inactive are the calls of the source. Unless noted, calls come from the whole dose curve; as a rule, active = well fitted cell-killing curve with a large enough effect in the repeat runs; inconclusive = weak or mixed curves, or effect the other way; inactive = no such curve, though single readings can be large or run the other way.

The first assay is described as follows: qHTS assay for small molecule agonists of the antioxidant response element (ARE) signaling pathway - cell viability counter screen (AID 743203; calls by dose curve; note: nearly all actives have a fitted effect of over 55% in size). To be noted: ARE-bla HepG2 viability, CellTiter-Glo luminescence, 16 h; series mostly up to 73.3 µM. In a few lines: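 Following 16 hrs of compound treatment at 37C, HepG2 cells with an ARE-controlled beta-lactamase gene were lysed with CellTiter-Glo. Luminescence was read after 30 min at room temperature.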
Background: In qHTS, concentration-response curves come from the screen itself.
With `CC(C)C(Br)C(=O)NC(N)=O` (configuration not stated), the Potency result is “inactive”.
Still for that read-out and setting: as for `CCCCC(CC)COC(=O)OOC(C)(C)C` (configuration not stated), the entry is “inactive”.
On to `CCOC(=O)Cc1ccccc1`, for which the Potency result was “inactive”.
Still for that read-out and setting: as for `c1csc(-c2ccc(-c3cccs3)s2)c1`, the entry is “inactive”.
As to `N#CSCc1ccccc1`, the Potency result is “inactive”.
The same measure, in the same setting: as for `C[C@H]1[C@H](c2ccc(Cl)cc2)SC(=O)N1C(=O)NC1CCCCC1`, the entry is “inactive”; as for `CNC(=O)/C=C(\C)OP(=O)(OC)OC`, “inactive”; as for `CSC(C)(C)/C=N/O`, “inactive”.
Same read-out and setting: then `CCCCC(CC)COC(=O)c1ccccc1C(=O)OCC(CC)CCCC` (configuration not stated), with “inactive”; and `NC(=O)C(Cl)Cl`, with “inactive”.

A short description of another assay: qHTS assay for small molecule activators of the heat shock response signaling pathway - cell viability counter screen (AID 743209). Note: nearly all actives have a fitted effect of over 50% in size. Note: potency is the fitted concentration of half-maximal effect. To be noted: HSE-bla HeLa viability, CellTiter-Glo luminescence, 5 h; series mostly up to 62.6 µM. In a few lines:
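Readout: CellTiter-Glo luminescence, 30 min at room temperature. System: HSE-bla HeLa cells, 1500/well, plated overnight. Treatment: compounds in DMSO, 5 h at 37 C.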
For the compound `CC(C)N(C(=O)SC/C(Cl)=C/Cl)C(C)C`, the Potency entry was “inactive”.
On the same count and under the same terms, as for `CCCCN(CCCC)C(=S)S`, the entry is “inactive”; as for `O=[N+]([O-])c1ccc(CCl)cc1`, “inactive”; as for `Cc1ccc(C)c2ccccc12`, “inactive”.
On to `COC(=O)c1cc(Oc2ccc(Cl)cc2Cl)ccc1[N+](=O)[O-]`, for which the Potency entry is “inactive”.
Same read-out and setting: then `CCOC(=O)CCN(SN(C)C(=O)Oc1cccc2c1OC(C)(C)C2)C(C)C`, with “inactive”; and `CCCCc1ccccc1`, with “inactive”; and `CC(C)Br`, with “inactive”.
The same measure, in the same setting: then `CCOP(=S)(OCC)Oc1cc(C)nc(N(CC)CC)n1`, with “inactive”; and `Clc1cc(Cl)c(-c2cc(Cl)c(Cl)cc2Cl)cc1Cl`, with “inactive”.
Still for that read-out and setting: then `CNC(=O)CSP(=O)(OC)OC`, with “inactive”; and `O=S(=O)(O)F`, with “inactive”; and `CC(C)=CC1C(C(=O)OC(C#N)c2cccc(Oc3ccccc3)c2)C1(C)C` (configuration not stated), with “inactive”.
For `COc1ccc2[nH]cc(CCN(C(C)C)C(C)C)c2c1`, the Potency entry was “inactive”.
On the same count and under the same terms, then `CC1(C)C(C=C(Cl)Cl)C1C(=O)OC(C#N)c1ccc(F)c(Oc2ccccc2)c1` (configuration not stated), with “inactive”; and `O=S1OCC2C(CO1)C1(Cl)C(Cl)=C(Cl)C2(Cl)C1(Cl)Cl` (configuration not stated), with 24.5 µM (active).
The same measure, in the same setting: as for `CN(C)c1ccc(N)cc1`, the entry is “inactive”; as for `Cc1ccn2nc(S(=O)(=O)Nc3c(F)cccc3F)nc2n1`, “inactive”; as for `ClC1=C(Cl)[C@]2(Cl)[C@@H]3[C@H]4C[C@H]([C@@H]5O[C@H]45)[C@@H]3[C@@]1(Cl)C2(Cl)Cl`, “inactive”.
On the same count and under the same terms, as for `COC(=O)/C=C(\C)OP(=O)(OC)OC`, the entry is “inactive”; as for `ClC1(Cl)C2(Cl)C3(Cl)C4(Cl)C(Cl)(Cl)C5(Cl)C3(Cl)C1(Cl)C5(Cl)C24Cl` (configuration not stated), “inactive”; as for `Cc1cnc2c(C(=O)O)c(Cl)ccc2c1`, “inactive”.
On to `CNC(=O)Oc1cc(C)cc(C(C)C)c1`, for which the Potency entry is “inactive”.
On the same count and under the same terms, then `N#Cc1ccc(N(CC(N)=O)CC(F)(F)F)cc1C(F)(F)F`, with “inactive”; and `Cc1c([N+](=O)[O-])c(C)c([N+](=O)[O-])c(C(C)(C)C)c1[N+](=O)[O-]`, with “inactive”.
Regarding `Clc1ccc(C(c2ccc(Cl)cc2)C(Cl)Cl)cc1`, the Potency was 49 µM (active).
The same measure, in the same setting: as for `CC(C)C(Br)C(=O)NC(N)=O` (configuration not stated), the entry is “inactive”.
Still for that read-out and setting: then `CCCCC(CC)COC(=O)OOC(C)(C)C` (configuration not stated), with 49 µM (active); and `CCOC(=O)Cc1ccccc1`, with “inactive”.
Same read-out and setting: as for `c1csc(-c2ccc(-c3cccs3)s2)c1`, the entry is “inactive”; as for `N#CSCc1ccccc1`, “inactive”.
In the case of `C[C@H]1[C@H](c2ccc(Cl)cc2)SC(=O)N1C(=O)NC1CCCCC1`, the Potency result was “inactive”.
For the compound `COc1c2c(cc3c1OCO3)CCN(C)C2`, the Potency result was “inactive”.
In the case of `CNC(=O)/C=C(\C)OP(=O)(OC)OC`, the Potency result was “inactive”.
Same read-out and setting: as for `CSC(C)(C)/C=N/O`, the entry is “inactive”; as for `NC(=O)C(Cl)Cl`, “inactive”.

Another assay can be described thus: qHTS assay for small molecule activators of the heat shock response signaling pathway (AID 743210; active = well fitted activation curve with a large enough effect in the signal ratio in the repeat runs, with a control signal flat, not every such curve was filed as active; the % refers to the signal ratio; note: potency is the fitted concentration of half-maximal effect;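 for activation: HeLa cells with beta-lactamase reporter driven by heat shock elements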). As to conditions: HeLa HSE-bla reporter, beta-lactamase ratio, 5 h; series mostly up to 62.6 µM. A digest of the protocol: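 Reporter gene assay: HeLa cells stably bearing an HSE-bla construct, compound treatment 5 h at 37 C, LiveBLAzer substrate 2.5 h at RT, fluorescence intensity.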
For `CC(C)N(C(=O)SC/C(Cl)=C/Cl)C(C)C`, the Potency result is “inactive”.
Same read-out and setting: then `O=[N+]([O-])c1ccc(CCl)cc1`, with “inactive”; and `Cc1ccc(C)c2ccccc12`, with “inactive”.
Same read-out and setting: as for `COC(=O)c1cc(Oc2ccc(Cl)cc2Cl)ccc1[N+](=O)[O-]`, the entry is “inactive”; as for `CC(C)Br`, “inactive”; as for `CCOP(=S)(OCC)Oc1cc(C)nc(N(CC)CC)n1`, “inactive”.
With `Clc1cc(Cl)c(-c2cc(Cl)c(Cl)cc2Cl)cc1Cl`, the Potency entry was “inactive”.
On the same count and under the same terms, as for `CNC(=O)CSP(=O)(OC)OC`, the entry is “inactive”; as for `O=S(=O)(O)F`, “inactive”.
Same read-out and setting: as for `COc1ccc2[nH]cc(CCN(C(C)C)C(C)C)c2c1`, the entry is “inactive”; as for `CN(C)c1ccc(N)cc1`, “inactive”.
Still for that read-out and setting: as for `Cc1ccn2nc(S(=O)(=O)Nc3c(F)cccc3F)nc2n1`, the entry is “inactive”; as for `CC(C)(C)c1ccc(OP(=O)(Oc2ccccc2)Oc2ccccc2)cc1`, “inactive”.
Take `ClC1=C(Cl)[C@]2(Cl)[C@@H]3[C@H]4C[C@H]([C@@H]5O[C@H]45)[C@@H]3[C@@]1(Cl)C2(Cl)Cl`: the Potency is 51.8 µM (active).
Same read-out and setting: as for `ClC1(Cl)C2(Cl)C3(Cl)C4(Cl)C(Cl)(Cl)C5(Cl)C3(Cl)C1(Cl)C5(Cl)C24Cl` (configuration not stated), the entry is “inactive”; as for `Cc1cnc2c(C(=O)O)c(Cl)ccc2c1`, “inactive”; as for `CNC(=O)Oc1cc(C)cc(C(C)C)c1`, “inactive”.
Still for that read-out and setting: as for `N#Cc1ccc(N(CC(N)=O)CC(F)(F)F)cc1C(F)(F)F`, the entry is “inactive”; as for `Cc1c([N+](=O)[O-])c(C)c([N+](=O)[O-])c(C(C)(C)C)c1[N+](=O)[O-]`, “inactive”.
With `CC(C)C(Br)C(=O)NC(N)=O` (configuration not stated), the Potency result was “inactive”.
Same read-out and setting: then `CCOC(=O)Cc1ccccc1`, with “inactive”; and `N#CSCc1ccccc1`, with “inactive”; and `COc1c2c(cc3c1OCO3)CCN(C)C2`, with “inactive”.
Take `CNC(=O)/C=C(\C)OP(=O)(OC)OC`: the Potency result was “inactive”.
Same read-out and setting: as for `CSC(C)(C)/C=N/O`, the entry is “inactive”.
Same read-out and setting: as for `NC(=O)C(Cl)Cl`, the entry is “inactive”.
